From PubChem BioAssay AID2662 (National Center for Advancing Translational Sciences (NCATS), 2010)
Among all 290,000 compounds or so, about 110 (0.038%) were called active. About 3% were inconclusive and are not listed. Calls come from the whole dose curve; as a rule, active = well fitted inhibition curve with a large enough effect in the polarisation, with a control signal flat (not every such curve was filed as active); inconclusive = small, poorly fitted or top-dose-only effect, or effect the other way, or a change in a side signal; inactive = no such curve, though single readings can be large or run the other way; the % refers to the polarisation. This excerpt belongs to a sample that is enriched for actives.

Target: Histone-lysine N-methyltransferase 2A (Homo sapiens) (UniProt Q03164)
Sequence (Q03164 whole entry, looked up, the tested form may be a part): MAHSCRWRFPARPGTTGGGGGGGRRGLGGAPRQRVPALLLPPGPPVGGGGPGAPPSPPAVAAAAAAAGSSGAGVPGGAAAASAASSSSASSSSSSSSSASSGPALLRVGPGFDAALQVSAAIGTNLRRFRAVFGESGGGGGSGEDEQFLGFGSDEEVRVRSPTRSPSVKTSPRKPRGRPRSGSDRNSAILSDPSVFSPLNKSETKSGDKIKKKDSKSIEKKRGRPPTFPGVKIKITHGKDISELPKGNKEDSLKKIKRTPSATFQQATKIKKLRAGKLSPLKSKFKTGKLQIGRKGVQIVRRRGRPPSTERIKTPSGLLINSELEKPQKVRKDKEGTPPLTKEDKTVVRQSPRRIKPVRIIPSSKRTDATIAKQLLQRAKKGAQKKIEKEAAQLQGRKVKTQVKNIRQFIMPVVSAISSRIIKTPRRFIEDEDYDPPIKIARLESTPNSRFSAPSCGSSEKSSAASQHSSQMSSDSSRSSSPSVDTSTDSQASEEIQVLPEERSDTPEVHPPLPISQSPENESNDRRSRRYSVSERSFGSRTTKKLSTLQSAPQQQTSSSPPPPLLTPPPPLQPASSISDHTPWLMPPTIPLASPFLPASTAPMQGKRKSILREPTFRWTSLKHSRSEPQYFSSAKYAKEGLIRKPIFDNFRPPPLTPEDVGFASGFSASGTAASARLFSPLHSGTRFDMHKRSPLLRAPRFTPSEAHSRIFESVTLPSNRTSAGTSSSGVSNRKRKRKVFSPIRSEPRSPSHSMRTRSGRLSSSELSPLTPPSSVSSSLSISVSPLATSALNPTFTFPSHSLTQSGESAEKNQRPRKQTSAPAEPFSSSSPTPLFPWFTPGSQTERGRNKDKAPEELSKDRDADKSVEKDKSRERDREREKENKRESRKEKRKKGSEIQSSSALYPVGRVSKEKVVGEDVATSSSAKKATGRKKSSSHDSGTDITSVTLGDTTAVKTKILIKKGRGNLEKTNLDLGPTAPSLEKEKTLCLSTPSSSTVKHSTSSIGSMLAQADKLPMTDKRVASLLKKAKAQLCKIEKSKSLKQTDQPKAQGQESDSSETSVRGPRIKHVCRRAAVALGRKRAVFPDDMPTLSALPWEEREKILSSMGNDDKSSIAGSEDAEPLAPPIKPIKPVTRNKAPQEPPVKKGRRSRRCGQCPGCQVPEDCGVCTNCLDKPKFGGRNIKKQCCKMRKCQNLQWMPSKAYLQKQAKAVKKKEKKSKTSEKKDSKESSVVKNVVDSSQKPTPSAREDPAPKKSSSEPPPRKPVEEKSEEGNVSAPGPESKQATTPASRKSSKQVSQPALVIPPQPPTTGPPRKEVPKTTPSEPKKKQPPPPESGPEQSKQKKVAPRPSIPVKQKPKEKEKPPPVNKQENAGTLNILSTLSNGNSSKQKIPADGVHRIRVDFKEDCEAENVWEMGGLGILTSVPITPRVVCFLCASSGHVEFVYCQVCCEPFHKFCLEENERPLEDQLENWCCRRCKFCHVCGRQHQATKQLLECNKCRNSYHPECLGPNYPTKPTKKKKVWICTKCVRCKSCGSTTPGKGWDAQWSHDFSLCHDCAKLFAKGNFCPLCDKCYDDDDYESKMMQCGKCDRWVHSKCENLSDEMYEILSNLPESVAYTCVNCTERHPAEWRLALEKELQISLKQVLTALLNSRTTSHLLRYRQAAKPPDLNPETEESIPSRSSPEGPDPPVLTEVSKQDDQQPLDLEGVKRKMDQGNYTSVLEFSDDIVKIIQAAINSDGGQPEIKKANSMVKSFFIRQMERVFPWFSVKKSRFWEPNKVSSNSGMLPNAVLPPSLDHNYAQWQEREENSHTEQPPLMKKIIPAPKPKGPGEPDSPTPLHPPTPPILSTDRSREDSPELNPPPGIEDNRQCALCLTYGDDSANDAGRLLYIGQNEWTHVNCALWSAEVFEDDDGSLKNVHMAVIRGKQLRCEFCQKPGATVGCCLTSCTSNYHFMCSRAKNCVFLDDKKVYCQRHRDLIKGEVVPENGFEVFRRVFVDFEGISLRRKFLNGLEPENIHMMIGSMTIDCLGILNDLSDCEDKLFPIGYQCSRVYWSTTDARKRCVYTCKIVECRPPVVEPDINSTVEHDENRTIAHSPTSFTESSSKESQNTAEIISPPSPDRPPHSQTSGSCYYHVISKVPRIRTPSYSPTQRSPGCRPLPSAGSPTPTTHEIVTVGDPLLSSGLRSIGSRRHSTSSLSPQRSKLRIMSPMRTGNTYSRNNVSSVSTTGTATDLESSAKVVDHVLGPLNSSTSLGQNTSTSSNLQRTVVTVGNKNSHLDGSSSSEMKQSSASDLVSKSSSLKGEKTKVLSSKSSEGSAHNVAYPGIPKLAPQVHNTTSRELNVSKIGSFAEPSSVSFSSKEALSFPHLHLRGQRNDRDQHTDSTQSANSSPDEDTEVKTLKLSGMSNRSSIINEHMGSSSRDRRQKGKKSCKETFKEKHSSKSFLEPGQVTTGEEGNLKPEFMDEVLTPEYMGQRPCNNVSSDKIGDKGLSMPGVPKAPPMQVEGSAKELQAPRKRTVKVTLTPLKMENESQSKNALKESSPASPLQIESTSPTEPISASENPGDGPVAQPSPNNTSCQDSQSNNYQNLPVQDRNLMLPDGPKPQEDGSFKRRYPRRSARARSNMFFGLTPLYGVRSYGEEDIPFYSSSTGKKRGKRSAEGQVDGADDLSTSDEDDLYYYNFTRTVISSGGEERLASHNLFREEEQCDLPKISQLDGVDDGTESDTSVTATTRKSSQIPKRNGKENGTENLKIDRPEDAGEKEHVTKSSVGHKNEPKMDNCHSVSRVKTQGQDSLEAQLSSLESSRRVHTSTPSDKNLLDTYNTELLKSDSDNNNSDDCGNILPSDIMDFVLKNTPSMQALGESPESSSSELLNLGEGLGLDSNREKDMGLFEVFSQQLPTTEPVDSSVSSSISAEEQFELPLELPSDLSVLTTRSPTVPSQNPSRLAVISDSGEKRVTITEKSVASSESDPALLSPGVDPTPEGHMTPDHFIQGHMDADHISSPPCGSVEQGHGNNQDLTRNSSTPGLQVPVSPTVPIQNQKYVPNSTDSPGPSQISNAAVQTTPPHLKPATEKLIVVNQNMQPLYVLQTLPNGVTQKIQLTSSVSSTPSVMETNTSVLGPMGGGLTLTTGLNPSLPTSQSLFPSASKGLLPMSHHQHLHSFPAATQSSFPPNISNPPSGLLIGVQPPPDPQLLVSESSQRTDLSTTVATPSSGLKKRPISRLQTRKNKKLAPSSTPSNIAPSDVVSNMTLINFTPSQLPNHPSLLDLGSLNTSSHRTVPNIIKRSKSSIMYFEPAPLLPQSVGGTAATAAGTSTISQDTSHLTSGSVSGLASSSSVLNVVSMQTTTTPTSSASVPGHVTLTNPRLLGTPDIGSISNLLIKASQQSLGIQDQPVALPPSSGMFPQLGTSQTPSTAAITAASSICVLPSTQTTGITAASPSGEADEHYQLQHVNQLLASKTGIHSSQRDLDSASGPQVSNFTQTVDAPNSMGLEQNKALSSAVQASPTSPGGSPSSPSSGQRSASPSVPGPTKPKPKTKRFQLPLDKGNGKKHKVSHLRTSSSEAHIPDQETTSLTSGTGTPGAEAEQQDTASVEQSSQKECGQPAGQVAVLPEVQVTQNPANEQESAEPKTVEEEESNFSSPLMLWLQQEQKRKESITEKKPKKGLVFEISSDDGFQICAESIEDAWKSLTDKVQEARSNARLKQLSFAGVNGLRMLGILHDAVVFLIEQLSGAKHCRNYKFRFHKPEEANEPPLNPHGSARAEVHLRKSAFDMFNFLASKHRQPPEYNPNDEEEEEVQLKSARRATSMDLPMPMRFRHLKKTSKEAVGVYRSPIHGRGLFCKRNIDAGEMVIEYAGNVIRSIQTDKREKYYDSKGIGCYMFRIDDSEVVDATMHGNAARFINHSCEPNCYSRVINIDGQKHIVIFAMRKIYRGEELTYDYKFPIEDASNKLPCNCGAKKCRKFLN
Test: qHTS Fluorescence Polarization Assay for Inhibitors of MLL CXXC domain - DNA interaction
Conditions: MLL-CXXC / FITC-HOXA9 DNA fluorescence polarization; series mostly up to 115 µM; activity change, negative = inhibition: at the top concentration
From the text: NIH Chemical Genomics Center [NCGC] NIH Molecular Libraries Probe Production centers Network [MLPCN] MLPCN Grant: DA027717-01A1 Assay Submitter (PI): John Bushweller NCGC Assay Overview: The MLL (Mixed Lineage Luekemia) gene is involved in chromosomal translocation that results in either acute lymphoid leukemia (ALL) or acute myeloid leukemia (AML). Chromasomal translocation of MLL gene is responsible for the fusion of N-terminal MLL to more than 60 different partner genes in frame. Many of the MLL partner genes contain transcription activation domains or function as transcriptional activators. Despite the heterogeneity of fusion partners, the N-terminus of MLL fusion proteins always consists of the N-terminal menin binding motif and the CXXC domain. The MLL-CXXC domain specifically recognizes unmethylated CpG sequences of the HOX-A gene. Disruption of the MLL-CXXC and HOX-A gene interaction leads to down regulation of HOX-A gene expression and may potentially reverse leukemogenesis. We have miniaturized and optimized an in-vitro assay to screen for inhibitors of the MLL-CXXC domain and HOX-A DNA interaction, which could have utility in MLL fusion leukemias.
The affinity purified MLL-CXXC domain, unlabeled HOX-A9 DNA strand, fluorescein (FLSN) labeled HOX-A9 DNA strand were kindly supplied by the laboratory of Dr. John Bushweller, University of Virginia. All reagents were stored in single use aliquots at -80C. Assay Reagents: Assay buffer: 50 mM TRIS-HCl pH 7.5, 50 mM NaCl, 1 mM DTT. Add 0.05% BSA prior to reaction setup. Assay Procedure: 1.Dispense 1 ul of a 7 uM MLL-CXXC solution prepared in assay buffer into column 1-48. 2.Transfer 23 nl of compounds and unlabeled HOX-A9 per well. 3.Incubate for 5 minutes at ambient. 4.Dispense 1ul of a 50 nM FLSN-HOX-A9 solution prepared in assay buffer into columns 1-48 5.Centrifuge for 30 seconds at 1000 RPM. 6.Incubate for 30 minutes at ambient. 7.Read using the Envision reader fluorescent polarization protocol.
Potency is the fitted concentration of half-maximal effect.

Activity change, negative = inhibition, inactive:
Cc1cc(C)cc(N(CCC#N)C(=O)CN2C(=O)NC3(CCCC3)C2=O)c1 -1.49%
Cc1c(CNCCc2ccccc2)c(C(=O)O)c(C)n1-c1ccccc1 -4.55%
COc1ccccc1OCC(=O)Nc1c2c(nn1-c1ccc(F)cc1)CS(=O)(=O)C2 -15.3%
Cc1nn(C(C)(C)C)c(OC(=O)CC(C)C)c1S(=O)(=O)c1ccccc1 -2.57%
COc1cc(/C=C2/C(=O)NN(c3cccc(Cl)c3)C2=O)cc(Br)c1O -14.9%
COc1ccc(CNc2cc(C)cc(C)c2)cc1OC -3.72%
COc1ccccc1CCNC(=O)c1c(C)nn(CC(C)C)c1Cl 2.36%
NC(=O)C1CCN(C(=O)/C(=C/c2ccco2)NC(=O)c2ccccc2)CC1 4.99%
COc1ccc(N(CC(=O)Nc2ccc(F)c(F)c2)S(=O)(=O)c2c(C)[nH]c(=O)[nH]c2=O)cc1 -1.33%
[2H]C(CCOS(N)(=O)=O)c1ccccc1 (stereo not given) -2.68%
Cc1cccc(N(C)C(=O)CN2C(=O)COc3ccc(S(=O)(=O)N4CCCCCC4)cc32)c1 -1.72%
COC(=O)c1cc(S(=O)(=O)Nc2ccc(C)c(F)c2)c[nH]1 5.77%
OCC(CO)NC1C[C@](O)(CO)[C@@H](O)[C@H](O)[C@H]1O (stereo not given in full) -1.18%
CC(=O)Nc1cccc(Nc2nc(-c3cccs3)nc3ccccc23)c1 6.15%
COc1ccc2nc(C)cc(Nc3cccc(C(=O)O)c3)c2c1 -14.3%
Cc1ccc(CNC(=O)C(=O)c2cn(CC(=O)N3CCCC3)c3ccccc23)cc1 1.78%
COc1ccc(N(CC(=O)Nc2cc(OC)cc(OC)c2)S(=O)(=O)c2c(C)n[nH]c2C)cc1 -2.83%
Cc1cccc(S(=O)(=O)N2CN(CC3CCCO3)c3nc4ccccc4nc32)c1 (stereo not given) 3.53%
CC(=O)NC1CCN(CC(=O)Nc2nccs2)CC1 1.35%
Cc1ccc(C(=O)N2CC(=O)Nc3ccc(F)cc3C2c2ccc(F)cc2)cc1 (stereo not given) 10.6%
O=C(Nc1cccc(C(F)(F)F)c1)c1cc(Br)cc(Br)c1O -2.42%
COc1ccccc1C(=O)NC(CCSC)C(=O)NNC(=O)c1csc(N2CCOCC2)n1 (stereo not given) -2.58%
O=C(CCS(=O)(=O)c1ccc2c(c1)NC(=O)CS2)NCc1ccccc1Cl 3.07%
CC(=O)Nc1ccc(C(=O)N(C2=NC(C)CS2)c2ccc(Cl)cc2)cc1 (stereo not given) -7.05%
Cc1ccc(/C=C2/SC(=S)N(CCC(=O)NCCCN3CCOCC3)C2=O)cc1 -11.8%
C[C@H](NC(=O)C1CCN(S(=O)(=O)c2ccccc2)CC1)C(=O)NCc1ccccc1 -1.11%
COc1ccc(CCNS(=O)(=O)c2cn(C)nc2C)cc1 8.13%
COc1cccc(OCC(O)CNC(=O)c2oc3c(C)c(C)ccc3c2C)c1 (stereo not given) 1.3%
COCCN1CCN(C(=O)c2cc(COc3ccc(F)cc3Cl)on2)CC1 -5.58%
CCC1CCCCN1C(=S)Nc1ccc(S(=O)(=O)Nc2ncccn2)cc1 (stereo not given) 11%
Cc1cc(C)n2nc(CNS(=O)(=O)c3c(F)c(F)c(F)c(F)c3F)nc2n1 7.15%
C#CCOc1ccc(/C=C2/C(=O)NN(c3ccccc3)C2=O)cc1OC 3.2%
O=C(O)c1ccccc1C(=O)NC1=NN(c2ccccc2)CC1 2.1%
O=C(Nc1ncc([N+](=O)[O-])s1)C1COc2ccccc2O1 (stereo not given) 7.99%
Cc1cc(C)c2nc(N3CCC(C(=O)NCCN4CCOCC4)CC3)sc2c1 -5.32%
COc1ccc(-c2cc(=O)oc3cc(OC(C)C(=O)Nc4ccc(CN5CCOCC5)cc4)ccc23)cc1 (stereo not given) 16.7%
Cc1cn([C@H]2CC(F)[C@@H](CO)O2)c(=O)[nH]c1=O (stereo not given in full) -6.09%
CCCOc1ccc(-c2c(C(=O)N/N=C/c3ccco3)nnn2-c2nonc2N)cc1 1.47%
COc1cc2c(cc1OC)[C@@H](Cc1cc(OC)c(OC)c(OC)c1)[N+](C)(CCCOC(=O)CC/C=C/CCC(=O)OCCC[N+]1(C)CCc3cc(OC)c(OC)cc3[C@H]1Cc1cc(OC)c(OC)c(OC)c1)CC2 (stereo not given in full) -5.96%
CC(=O)c1ccc(OCC(O)CN2CCN(S(=O)(=O)c3cccc(Br)c3)CC2)cc1 (stereo not given) 2.81%
NNC(=O)CSc1nnc(-c2ccccc2)n1-c1ccccc1 6.34%
O=c1c2cc([N+](=O)[O-])ccc2nc2n1CCC2 9.68%
Cc1cc(C)cc(OCC(=O)Nc2cc(NC(=O)COc3cc(C)cc(C)c3)cc(C(=O)O)c2)c1 -18.7%
COc1cc(CN2CCCC(C(=O)c3ccc(SC)cc3)C2)cc(Cl)c1O (stereo not given) 14.6%
COC(=O)c1ccc(CNC(=O)C2CCC(=O)N(Cc3cccc(F)c3)C2)cc1 (stereo not given) 4.84%
COc1ccc(C(=O)NC(C)CCc2ccccc2)c(OC)c1 (stereo not given) -5.8%
CC(=O)N(C)c1ccc(NC(=O)Nc2cccc3ccccc23)cc1 -9.5%
CC(C)CNC(=O)C(=O)NCC(c1ccc2c(c1)OCO2)N1CCOCC1 (stereo not given) -11.6%

Potency, inactive:
CCCCc1nc2cc(C(=O)NCCc3cnn(C)c3)ccc2o1

Potency, active:
O=C1NN(c2ccccc2)C(=O)/C1=C/c1ccc(-c2cccc(C(=O)O)c2)o1 20 µM
